Results as given in PubChem BioAssay (NCI).
The panel holds about 79,000 compounds, 15% with a hit somewhere; the sample as a whole holds those more often. Values without a mark were called inactive. Active and inactive are the calls of the source. Cut-off read from the data, not from the text of the source: active = growth inhibition above about 70%; inactive = the rest.

How the values were obtained:
[1] = NCI Yeast Anticancer Drug Screen. Data for the rad50 strain (AID 155);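 note: 0% = growth of vehicle-only cultures of the same strain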; conditions: S. cerevisiae rad50 strain growth inhibition, stronger effect = higher value
In short: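 Readout: growth inhibition relative to vehicle-treated cultures. Compound exposure was carried out in a genetically defined yeast strain deficient in DNA damage repair.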

[2] = NCI Yeast Anticancer Drug Screen. Data for the mec2-1 strain (AID 157); conditions: S. cerevisiae mec2-1 strain, stronger effect = higher value
In short: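 mec2-1 yeast strain, carrying an alteration in DNA damage repair or cell cycle control, was exposed to compounds; growth inhibition was measured relative to vehicle-treated controls.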

[3] = NCI Yeast Anticancer Drug Screen. Data for the sgs1 mgt1 strain (AID 161);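 note: 0% = growth of cultures given vehicle only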; conditions: S. cerevisiae sgs1 mgt1 strain, stronger effect = higher value
In short: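 Yeast cells carrying a defined DNA-repair defect were exposed to test compounds. Growth inhibition was measured relative to vehicle-treated controls.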

[4] = NCI Yeast Anticancer Drug Screen. Data for the cln2 rad14 strain (AID 165);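 note: 0% = growth equal to vehicle treated cultures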; conditions: S. cerevisiae cln2 rad14 strain, stronger effect = higher value
In short: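 Yeast carrying cln2 and rad14 alterations (cell cycle control and DNA damage repair) were exposed to compounds. Growth inhibition was measured against vehicle-treated controls.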

[5] = NCI Yeast Anticancer Drug Screen. Data for the bub3 strain (AID 167); conditions: S. cerevisiae bub3 mutant strain, stronger effect = higher value
In short: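 Readout: yeast growth inhibition, expressed relative to vehicle-only wells. The test organism is a mutant strain from a panel with lesions in DNA repair or checkpoint genes.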

[6] = NCI Yeast Anticancer Drug Screen. Data for the mlh1 rad18 strain (AID 175); conditions: S. cerevisiae mlh1 rad18 strain growth inhibition, stronger effect = higher value
In short: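 Growth inhibition of the yeast strain was measured after compound exposure and expressed relative to vehicle-treated controls. The strain carries defined defects in DNA damage repair.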

[7] = at 5.0 µM (retest, dose inferred, filed as 0.5)
[8] = at 50.0 µM (retest, dose inferred, filed as 5.0)

## CC(=O)N1OC2(C)c3ccccc3C1(C)c1ccccc12
[1]; [7]
  growth inhibition: 99% (active)
[1]; [8]
  growth inhibition: 94% (active)
[1]; at 50.0 µM
  growth inhibition: 99.2% (active)
[2]; [7]
  growth inhibition: 99% (active)
[2]; [8]
  growth inhibition: 97% (active)
[2]; at 50.0 µM
  growth inhibition: 99.4% (active)
[3]; [7]
  growth inhibition: 99% (active)
[3]; [8]
  growth inhibition: 96% (active)
[3]; at 50.0 µM
  growth inhibition: 97.9% (active)
[4]; [7]
  growth inhibition: 98% (active)
[4]; [8]
  growth inhibition: 95% (active)
[4]; at 50.0 µM
  growth inhibition: 99.2% (active)
[5]; [7]
  growth inhibition: 99% (active)
[5]; [8]
  growth inhibition: 96% (active)
[5]; at 50.0 µM
  growth inhibition: 99.4% (active)
[6]; [7]
  growth inhibition: 99% (active)
[6]; [8]
  growth inhibition: 95% (active)
[6]; at 50.0 µM
  growth inhibition: 99.1% (active)

## CN1c2ccccc2C(c2ccccc2)c2ccc(Nc3ccccc3)cc21 (stereo not given)
[1]; [7]
  growth inhibition: 94% (active)
[1]; [8]
  growth inhibition: 99% (active)
[1]; at 50.0 µM
  growth inhibition: 97.7% (active)
[2]; [7]
  growth inhibition: 100% (active)
[2]; [8]
  growth inhibition: 100% (active)
[2]; at 50.0 µM
  growth inhibition: 99.6% (active)
[3]; [7]
  growth inhibition: 98% (active)
[3]; [8]
  growth inhibition: 100% (active)
[3]; at 50.0 µM
  growth inhibition: 99.5% (active)
[4]; [7]
  growth inhibition: 95% (active)
[4]; [8]
  growth inhibition: 99% (active)
[4]; at 50.0 µM
  growth inhibition: 99.2% (active)
[5]; [7]
  growth inhibition: 96% (active)
[5]; [8]
  growth inhibition: 99% (active)
[5]; at 50.0 µM
  growth inhibition: 99.3% (active)
[6]; [7]
  growth inhibition: 98% (active)
[6]; [8]
  growth inhibition: 99% (active)
[6]; at 50.0 µM
  growth inhibition: 99.4% (active)

## CC(CCCN(C)Cc1ccccc1)Nc1ccnc2cc(Cl)ccc12 (stereo not given)
[1]; [7]
  growth inhibition: 88% (active)
[1]; [8]
  growth inhibition: 99% (active)
[1]; at 50.0 µM
  growth inhibition: 99% (active)
[2]; [7]
  growth inhibition: 53%
[2]; [8]
  growth inhibition: 100% (active)
[2]; at 50.0 µM
  growth inhibition: 98.3% (active)
[3]; [7]
  growth inhibition: 99% (active)
[3]; [8]
  growth inhibition: 99% (active)
[3]; at 50.0 µM
  growth inhibition: 99.5% (active)
[4]; [7]
  growth inhibition: 41%
[4]; [8]
  growth inhibition: 99% (active)
[4]; at 50.0 µM
  growth inhibition: 99.4% (active)
[5]; [7]
  growth inhibition: 86% (active)
[5]; [8]
  growth inhibition: 99% (active)
[5]; at 50.0 µM
  growth inhibition: 99.5% (active)
[6]; [7]
  growth inhibition: 99% (active)
[6]; [8]
  growth inhibition: 99% (active)
[6]; at 50.0 µM
  growth inhibition: 98% (active)

## Cc1ccccc1NC(=O)Cc1csc(N=Nc2c(O)[nH]c3ccccc23)n1
[1]; [7]
  growth inhibition: 18%
[1]; [8]
  growth inhibition: 17%
[1]; at 50.0 µM
  growth inhibition: -33.6%
[2]; [7]
  growth inhibition: 1%
[2]; [8]
  growth inhibition: 1%
[2]; at 50.0 µM
  growth inhibition: -42.9%
[3]; [7]
  growth inhibition: 1%
[3]; [8]
  growth inhibition: -2%
[3]; at 50.0 µM
  growth inhibition: -6.95%
[4]; [7]
  growth inhibition: 9%
[4]; [8]
  growth inhibition: -6%
[4]; at 50.0 µM
  growth inhibition: -12.1%
[5]; [7]
  growth inhibition: 25%
[5]; [8]
  growth inhibition: 25%
[5]; at 50.0 µM
  growth inhibition: -11.1%
[6]; [7]
  growth inhibition: 15%
[6]; [8]
  growth inhibition: 17%
[6]; at 50.0 µM
  growth inhibition: -27.7%

## CCOC(=O)c1ccc2c(c1)Cc1cc([N+](=O)[O-])ccc1-2
[1]; [7]
  growth inhibition: 1%
[1]; [8]
  growth inhibition: 65%
[1]; at 50.0 µM
  growth inhibition: 43.6%
[2]; [7]
  growth inhibition: -2%
[2]; [8]
  growth inhibition: 37%
[2]; at 50.0 µM
  growth inhibition: 15.8%
[3]; [7]
  growth inhibition: 7%
[3]; [8]
  growth inhibition: 72% (active)
[3]; at 50.0 µM
  growth inhibition: 51%
[4]; [7]
  growth inhibition: -97%
[4]; [8]
  growth inhibition: 12%
[4]; at 50.0 µM
  growth inhibition: 4.15%
[5]; [7]
  growth inhibition: 43%
[5]; [8]
  growth inhibition: 89% (active)
[5]; at 50.0 µM
  growth inhibition: 80.8% (active)
[6]; [7]
  growth inhibition: 7%
[6]; [8]
  growth inhibition: 57%
[6]; at 50.0 µM
  growth inhibition: 58.1%

## CC1=C(C)C(N2CCOCC2)CS(=O)(=O)O1 (stereo not given)
[1]; [7]
  growth inhibition: 4%
[1]; [8]
  growth inhibition: 0%
[1]; at 50.0 µM
  growth inhibition: 6.15%
[2]; [7]
  growth inhibition: 1%
[2]; [8]
  growth inhibition: -3%
[2]; at 50.0 µM
  growth inhibition: -14.4%
[3]; [7]
  growth inhibition: 5%
[3]; [8]
  growth inhibition: 0%
[3]; at 50.0 µM
  growth inhibition: -2.3%
[4]; [7]
  growth inhibition: 3%
[4]; [8]
  growth inhibition: -1%
[4]; at 50.0 µM
  growth inhibition: 16.4%
[5]; [7]
  growth inhibition: -2%
[5]; [8]
  growth inhibition: -1%
[5]; at 50.0 µM
  growth inhibition: 1.35%
[6]; [7]
  growth inhibition: 19%
[6]; [8]
  growth inhibition: 17%
[6]; at 50.0 µM
  growth inhibition: -3.95%

## OCN(CO)c1ccc2c(c1)Cc1cc(F)ccc1-2
[1]; [7]
  growth inhibition: 34%
[1]; [8]
  growth inhibition: 97% (active)
[1]; at 50.0 µM
  growth inhibition: 92.8% (active)
[2]; [7]
  growth inhibition: -19%
[2]; [8]
  growth inhibition: 99% (active)
[2]; at 50.0 µM
  growth inhibition: 86.2% (active)
[3]; [7]
  growth inhibition: 41%
[3]; [8]
  growth inhibition: 97% (active)
[3]; at 50.0 µM
  growth inhibition: 51.2%
[4]; [7]
  growth inhibition: 1%
[4]; [8]
  growth inhibition: 97% (active)
[4]; at 50.0 µM
  growth inhibition: 96.5% (active)
[5]; [7]
  growth inhibition: -5%
[5]; [8]
  growth inhibition: 97% (active)
[5]; at 50.0 µM
  growth inhibition: 90.9% (active)
[6]; [7]
  growth inhibition: 59%
[6]; [8]
  growth inhibition: 98% (active)
[6]; at 50.0 µM
  growth inhibition: 97.8% (active)

## C#CC(=O)OCC#CCOC(=O)C#C
[1]; [7]
  growth inhibition: 3%
[1]; [8]
  growth inhibition: 77% (active)
[1]; at 50.0 µM
  growth inhibition: 97.5% (active)
[2]; [7]
  growth inhibition: 0%
[2]; [8]
  growth inhibition: 95% (active)
[2]; at 50.0 µM
  growth inhibition: 98.5% (active)
[3]; [7]
  growth inhibition: -9%
[3]; [8]
  growth inhibition: 83% (active)
[3]; at 50.0 µM
  growth inhibition: 78.2% (active)
[4]; [7]
  growth inhibition: -7%
[4]; [8]
  growth inhibition: 15%
[4]; at 50.0 µM
  growth inhibition: 49.2%
[5]; [7]
  growth inhibition: 1%
[5]; [8]
  growth inhibition: 76% (active)
[5]; at 50.0 µM
  growth inhibition: 92.2% (active)
[6]; [7]
  growth inhibition: 5%
[6]; [8]
  growth inhibition: 96% (active)
[6]; at 50.0 µM
  growth inhibition: 96% (active)

## O=C(CC(O)(C(F)(F)F)C(F)(F)Cl)CC(O)(C(F)(F)F)C(F)(F)Cl (stereo not given)
[1]; [7]
  growth inhibition: 94% (active)
[1]; [8]
  growth inhibition: 88% (active)
[1]; at 50.0 µM
  growth inhibition: 99.3% (active)
[2]; [7]
  growth inhibition: 92% (active)
[2]; [8]
  growth inhibition: 99% (active)
[2]; at 50.0 µM
  growth inhibition: 99.4% (active)
[3]; [7]
  growth inhibition: 91% (active)
[3]; [8]
  growth inhibition: 99% (active)
[3]; at 50.0 µM
  growth inhibition: 99.7% (active)
[4]; [7]
  growth inhibition: 89% (active)
[4]; [8]
  growth inhibition: 99% (active)
[4]; at 50.0 µM
  growth inhibition: 99% (active)
[5]; [7]
  growth inhibition: 86% (active)
[5]; [8]
  growth inhibition: 99% (active)
[5]; at 50.0 µM
  growth inhibition: 99.5% (active)
[6]; [7]
  growth inhibition: 94% (active)
[6]; [8]
  growth inhibition: 99% (active)
[6]; at 50.0 µM
  growth inhibition: 99.4% (active)

## O=c1oc(-c2ccc(Cl)cc2[N+](=O)[O-])nc2ccccc12
[1]; [7]
  growth inhibition: 16%
[1]; [8]
  growth inhibition: 10%
[1]; at 50.0 µM
  growth inhibition: 77.2% (active)
[2]; [7]
  growth inhibition: 17%
[2]; [8]
  growth inhibition: -1%
[2]; at 50.0 µM
  growth inhibition: 63.6%
[3]; [7]
  growth inhibition: 5%
[3]; [8]
  growth inhibition: 6%
[3]; at 50.0 µM
  growth inhibition: 70.3% (active)
[4]; [7]
  growth inhibition: 31%
[4]; [8]
  growth inhibition: 5%
[4]; at 50.0 µM
  growth inhibition: 39.2%
[5]; [7]
  growth inhibition: -6%
[5]; [8]
  growth inhibition: 6%
[5]; at 50.0 µM
  growth inhibition: 66.5%
[6]; [7]
  growth inhibition: -23%
[6]; [8]
  growth inhibition: -13%
[6]; at 50.0 µM
  growth inhibition: 68.5%
